Test results from ChEMBL document CHEMBL4513146, “CO-ADD screening of Karazin Kharkiv National University (Ukraine) compounds”.
Potency and affinity values are given separately.

test system: Klebsiella pneumoniae; settings: Concentration 32 ug.mL-1;; ASSAY_TEST Inhibition of Bacterial Growth; detection method Absorption (OD600); MEDIA CAMHB; plate type 384well; NBS; CORNING #3640; time 18 hr

Compound	Inhibition
CCOc1ccc(-n2ccn3c(SC(C)C(=O)Nc4ccc5c(c4)OCCO5)nnc3c2=O)cc1 (stereo not given)	14.39%
CC(C)NC(=O)Cn1nc2nc(Nc3ccc(F)cc3)ccn2c1=O	12.23%
COc1ccc(-n2ccn3c(-c4ccc([N+](=O)[O-])cc4)nnc3c2=O)cc1Cl	9.41%
CCc1ccc(NC(=O)Cn2nc3ccc(SC(C)(C)C)nn3c2=O)cc1	14.6%
COc1cccc(CNC(=O)CSc2nnc3c4cc(-c5ccc(C)cc5)nn4ccn23)c1	-13.2%
COc1ccc(C)cc1NC(=O)Cn1nc2c(N3CCSCC3)nc3ccccc3n2c1=O	14.66%
Cc1nnc2c(=O)n(CC(=O)Nc3cccc(Br)c3)c3ccccc3n12	7.61%
CCOc1ccc(NC(=O)Cn2nc3c4cc(-c5ccc(Cl)cc5)nn4ccn3c2=O)cc1	10.46%
CCCN(C)c1nccn2c(=O)n(CC(=O)Nc3ccc(F)cc3)nc12	16.44%
COc1cccc(-n2ccn3c(SCC(=O)c4cc(C)ccc4C)nnc3c2=O)c1	13.22%
COc1cc(NC(=O)Cn2nc3c(Oc4ccccc4)nccn3c2=O)cc(OC)c1OC	10.24%
COC(=O)c1ccc(Cn2nc3ccc(S(=O)(=O)N4CCCCCC4)cn3c2=O)o1	1.98%
COc1cccc(Cn2nc3n(CCC(=O)NC4CCCCC4)c(=O)c4ccccc4n3c2=O)c1	9.79%
COc1ccccc1-n1ccn2c(SCc3ccccc3C)nnc2c1=O	12.73%
Cc1nnc2ccc(S(=O)(=O)N(CC(=O)OC(C)(C)C)c3ccc4c(c3)OCO4)cn12	6.34%
COc1ccccc1Cn1c(=O)c2sccc2n2c(=O)n(Cc3cccc(C)c3)nc12	9.07%
CCc1nnc2c(=O)n(CC(=O)Nc3cc(Cl)ccc3Cl)c3ccccc3n12	6.11%
CCc1nnc2c(S(=O)(=O)N(Cc3cccc(OC)c3)c3ccc(F)cc3)cccn12	-0.6%
COc1ccc(N(Cc2ccc(C)cc2)S(=O)(=O)c2ccc3nnc(C)n3c2)cc1	-1.06%
COc1cc(NC(=O)CSc2nnc3c(=O)n(-c4cccc(F)c4)ccn23)cc(OC)c1	4.95%

Compound	Inhibition
COc1cccc(Oc2nccn3c(=O)n(CC(=O)NC4CCCCC4)nc23)c1	9.68%
COc1ccc(CNC(=O)CSc2nnc3c4cc(-c5ccc(C)cc5)nn4ccn23)cc1	9.18%
Cc1nnc2ccc(S(=O)(=O)N(Cc3ccccc3F)c3cccc(Cl)c3)cn12	8.99%
CCOc1ccccc1NC(=O)Cn1nc2c(Oc3cccc(OC)c3)nccn2c1=O	8.86%
CCOc1ccc(-n2ccn3c(SCC(=O)c4ccc(OC)cc4)nnc3c2=O)cc1	12.65%
CC(C)Cn1c(=O)c2sccc2n2c(=O)n(Cc3ccc(Br)cc3)nc12	4.98%
CC(C)CCn1c(=O)c2sccc2n2c(=O)n(CC(=O)NC(C)C)nc12	5.25%
CCOC(=O)c1cccc(NC(=O)CSc2nnc3ccc(C(=O)Nc4cccc(F)c4)cn23)c1	3.6%
Cc1ccc(NC(=O)Cn2nc3c(Oc4ccccc4)nccn3c2=O)c(Br)c1	-5.15%
COc1ccccc1-n1ccn2c(SCC(=O)Nc3ccc(C)cc3C)nnc2c1=O	11.64%
CCCCc1ccc(NC(=O)CSc2nnc3c4cc(-c5ccc(C)cc5)nn4ccn23)cc1	4.94%
Cc1ccc(-c2ccc3nn(CC(=O)Nc4cccc(Cl)c4)c(=O)n3n2)cc1C	4.06%
CC(C)Cn1c(=O)c2sccc2n2c(=O)n(CC(=O)N(C)c3ccccc3)nc12	9.42%
Cc1ccc(-c2ccc3nn(CC(=O)Nc4ccc(Cl)c(C(F)(F)F)c4)c(=O)n3n2)cc1C	0.66%
Cc1ccc(Cn2c(=O)c3ccccc3n3c(=O)n(CC#N)nc23)cc1	6.47%
COc1ccc(C)cc1NC(=O)Cn1nc2ccc(SCc3ccc(Cl)cc3)nn2c1=O	-0.56%
O=C(Cn1nc2ccc(SC3CCCCC3)nn2c1=O)Nc1ccc2c(c1)CCC2	11.52%
Cc1nnc2ccc(S(=O)(=O)N(Cc3cccc(F)c3)c3ccc(F)cc3)cn12	4.75%
Cc1ccc(-c2ccc3nnc(CCC(=O)NCc4cccc(Br)c4)n3n2)cc1	20.54%
CCOC(=O)c1ccccc1NC(=O)Cn1nc2c(Oc3ccccc3)nccn2c1=O	14.49%
